In the supplement of paper PMC12819154, “High-throughput peptide-centric local stability assay extends protein–ligand identification to membrane proteins, tissues and bacteria” (Nature Structural & Molecular Biology, 2025):

The targets below were run with Cc1nc(Nc2ncc(C(=O)Nc3c(C)cccc3Cl)s2)cc(N2CCN(CCO)CC2)n1 [dasatinib] (assay: log2 fold change of tryptic peptide abundance, ligand vs vehicle (limited proteolysis) (log2 ratio); higher = more trypsin-susceptible (destabilized)). Settings: ligand concentration: 5 uM; sample: K562 cleared lysate.

Chain of UniProt Q8N4C8 (Q8N4C8 whole entry, looked up): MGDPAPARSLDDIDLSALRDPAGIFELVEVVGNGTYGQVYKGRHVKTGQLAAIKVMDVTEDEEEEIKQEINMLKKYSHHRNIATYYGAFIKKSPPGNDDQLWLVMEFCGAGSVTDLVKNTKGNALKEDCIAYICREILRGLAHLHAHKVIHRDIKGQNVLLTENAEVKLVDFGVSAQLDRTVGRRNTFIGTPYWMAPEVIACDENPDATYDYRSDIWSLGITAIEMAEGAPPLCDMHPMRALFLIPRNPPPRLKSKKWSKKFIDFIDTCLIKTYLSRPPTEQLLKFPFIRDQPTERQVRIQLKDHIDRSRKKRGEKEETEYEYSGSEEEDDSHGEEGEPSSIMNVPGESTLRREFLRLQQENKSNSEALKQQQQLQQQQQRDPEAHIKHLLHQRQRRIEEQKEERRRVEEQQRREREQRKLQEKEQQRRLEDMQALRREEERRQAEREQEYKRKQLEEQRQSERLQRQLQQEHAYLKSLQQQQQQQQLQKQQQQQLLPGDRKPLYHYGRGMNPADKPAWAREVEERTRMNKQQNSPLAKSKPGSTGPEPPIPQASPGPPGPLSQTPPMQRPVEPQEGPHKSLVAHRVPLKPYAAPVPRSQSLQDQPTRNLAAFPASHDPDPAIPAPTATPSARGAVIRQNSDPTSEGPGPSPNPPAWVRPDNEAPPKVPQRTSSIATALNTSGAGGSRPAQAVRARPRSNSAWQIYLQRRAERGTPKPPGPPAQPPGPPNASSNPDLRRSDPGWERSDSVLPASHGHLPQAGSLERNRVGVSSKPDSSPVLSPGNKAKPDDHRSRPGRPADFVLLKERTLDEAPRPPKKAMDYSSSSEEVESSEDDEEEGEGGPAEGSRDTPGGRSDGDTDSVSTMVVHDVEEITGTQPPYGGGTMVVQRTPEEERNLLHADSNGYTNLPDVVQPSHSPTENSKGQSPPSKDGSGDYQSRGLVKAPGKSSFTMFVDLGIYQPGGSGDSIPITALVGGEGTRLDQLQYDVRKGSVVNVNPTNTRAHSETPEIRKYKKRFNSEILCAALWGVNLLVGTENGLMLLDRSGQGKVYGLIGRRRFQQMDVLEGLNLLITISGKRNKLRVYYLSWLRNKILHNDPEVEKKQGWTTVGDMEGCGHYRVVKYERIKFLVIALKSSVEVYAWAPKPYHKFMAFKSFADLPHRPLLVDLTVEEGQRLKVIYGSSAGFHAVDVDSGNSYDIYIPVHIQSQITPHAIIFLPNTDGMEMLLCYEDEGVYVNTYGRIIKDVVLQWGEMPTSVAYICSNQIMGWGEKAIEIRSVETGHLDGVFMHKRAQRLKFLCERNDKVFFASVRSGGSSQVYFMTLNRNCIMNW
Chain of UniProt Q13043 (Q13043 whole entry): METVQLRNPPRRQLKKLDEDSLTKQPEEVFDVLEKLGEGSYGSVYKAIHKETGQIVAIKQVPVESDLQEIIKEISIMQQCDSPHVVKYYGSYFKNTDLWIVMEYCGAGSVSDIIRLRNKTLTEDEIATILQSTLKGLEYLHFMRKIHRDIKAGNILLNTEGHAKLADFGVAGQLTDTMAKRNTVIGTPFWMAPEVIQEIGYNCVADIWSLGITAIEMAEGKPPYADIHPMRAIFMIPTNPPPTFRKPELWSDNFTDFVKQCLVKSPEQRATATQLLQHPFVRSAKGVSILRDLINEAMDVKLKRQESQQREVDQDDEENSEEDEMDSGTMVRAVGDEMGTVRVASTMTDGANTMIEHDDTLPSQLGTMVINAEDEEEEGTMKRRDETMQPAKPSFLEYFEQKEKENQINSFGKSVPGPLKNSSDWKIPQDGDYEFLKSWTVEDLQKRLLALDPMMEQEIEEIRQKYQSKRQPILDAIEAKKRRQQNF
Chain of UniProt P07947 (P07947 whole entry, looked up): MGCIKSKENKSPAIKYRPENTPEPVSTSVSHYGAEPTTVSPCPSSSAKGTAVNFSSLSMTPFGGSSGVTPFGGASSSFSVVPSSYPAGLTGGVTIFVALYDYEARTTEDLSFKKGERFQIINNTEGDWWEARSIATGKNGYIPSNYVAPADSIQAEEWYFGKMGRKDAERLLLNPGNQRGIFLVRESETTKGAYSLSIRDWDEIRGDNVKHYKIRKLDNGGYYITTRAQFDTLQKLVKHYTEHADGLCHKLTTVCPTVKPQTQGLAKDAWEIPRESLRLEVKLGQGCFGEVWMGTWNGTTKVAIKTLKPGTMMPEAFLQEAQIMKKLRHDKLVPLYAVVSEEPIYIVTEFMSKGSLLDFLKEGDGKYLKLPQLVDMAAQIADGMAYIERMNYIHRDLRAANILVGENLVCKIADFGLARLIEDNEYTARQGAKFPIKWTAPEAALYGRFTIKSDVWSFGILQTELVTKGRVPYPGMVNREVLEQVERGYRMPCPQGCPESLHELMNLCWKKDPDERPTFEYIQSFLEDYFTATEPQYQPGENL
Chain of UniProt Q9Y2K2 (Q9Y2K2 whole entry, looked up): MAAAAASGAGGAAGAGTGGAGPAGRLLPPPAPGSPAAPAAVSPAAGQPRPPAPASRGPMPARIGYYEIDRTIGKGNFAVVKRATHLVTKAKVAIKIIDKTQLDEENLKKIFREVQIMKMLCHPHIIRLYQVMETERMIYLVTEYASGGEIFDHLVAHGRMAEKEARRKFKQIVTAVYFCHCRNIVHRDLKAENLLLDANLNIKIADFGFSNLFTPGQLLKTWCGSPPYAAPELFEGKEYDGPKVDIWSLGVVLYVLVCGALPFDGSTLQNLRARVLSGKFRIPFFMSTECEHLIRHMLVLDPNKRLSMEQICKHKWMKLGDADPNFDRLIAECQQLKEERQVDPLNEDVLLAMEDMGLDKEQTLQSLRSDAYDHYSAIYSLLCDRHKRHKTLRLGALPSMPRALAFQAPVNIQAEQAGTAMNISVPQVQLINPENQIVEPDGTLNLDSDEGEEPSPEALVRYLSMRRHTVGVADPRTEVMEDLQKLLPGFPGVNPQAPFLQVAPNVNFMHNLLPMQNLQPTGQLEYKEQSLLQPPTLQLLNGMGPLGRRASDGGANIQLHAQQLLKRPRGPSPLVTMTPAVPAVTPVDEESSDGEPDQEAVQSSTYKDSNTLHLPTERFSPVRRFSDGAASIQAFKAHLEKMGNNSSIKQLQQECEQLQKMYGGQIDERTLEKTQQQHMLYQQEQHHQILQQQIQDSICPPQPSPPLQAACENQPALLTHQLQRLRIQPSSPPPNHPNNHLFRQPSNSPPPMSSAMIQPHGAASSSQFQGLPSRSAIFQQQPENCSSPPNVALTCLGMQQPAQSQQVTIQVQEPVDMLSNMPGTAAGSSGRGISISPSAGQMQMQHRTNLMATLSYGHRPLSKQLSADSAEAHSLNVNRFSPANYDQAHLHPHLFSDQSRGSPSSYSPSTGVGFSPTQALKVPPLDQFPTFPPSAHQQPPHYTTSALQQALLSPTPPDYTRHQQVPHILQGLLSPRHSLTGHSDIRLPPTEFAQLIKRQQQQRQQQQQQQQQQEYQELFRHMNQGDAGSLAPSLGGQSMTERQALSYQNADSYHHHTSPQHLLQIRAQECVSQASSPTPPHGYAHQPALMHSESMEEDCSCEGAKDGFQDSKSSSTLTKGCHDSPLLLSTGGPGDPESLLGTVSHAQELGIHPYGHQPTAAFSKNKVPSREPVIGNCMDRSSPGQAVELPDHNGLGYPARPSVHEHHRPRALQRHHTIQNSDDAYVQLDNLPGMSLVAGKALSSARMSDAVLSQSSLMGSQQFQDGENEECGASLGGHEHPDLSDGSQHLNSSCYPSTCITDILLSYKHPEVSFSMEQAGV
Chain of UniProt Q9NRN7 (Q9NRN7 whole entry): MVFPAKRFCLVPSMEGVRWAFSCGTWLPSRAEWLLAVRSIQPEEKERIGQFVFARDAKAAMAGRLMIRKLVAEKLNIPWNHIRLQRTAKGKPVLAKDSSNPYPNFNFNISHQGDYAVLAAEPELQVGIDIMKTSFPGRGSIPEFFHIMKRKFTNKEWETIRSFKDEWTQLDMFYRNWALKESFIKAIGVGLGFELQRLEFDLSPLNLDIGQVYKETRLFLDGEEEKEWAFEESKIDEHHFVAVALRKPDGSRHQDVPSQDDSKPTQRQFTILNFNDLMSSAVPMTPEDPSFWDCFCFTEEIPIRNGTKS
Chain of UniProt Q15759 (Q15759 whole entry): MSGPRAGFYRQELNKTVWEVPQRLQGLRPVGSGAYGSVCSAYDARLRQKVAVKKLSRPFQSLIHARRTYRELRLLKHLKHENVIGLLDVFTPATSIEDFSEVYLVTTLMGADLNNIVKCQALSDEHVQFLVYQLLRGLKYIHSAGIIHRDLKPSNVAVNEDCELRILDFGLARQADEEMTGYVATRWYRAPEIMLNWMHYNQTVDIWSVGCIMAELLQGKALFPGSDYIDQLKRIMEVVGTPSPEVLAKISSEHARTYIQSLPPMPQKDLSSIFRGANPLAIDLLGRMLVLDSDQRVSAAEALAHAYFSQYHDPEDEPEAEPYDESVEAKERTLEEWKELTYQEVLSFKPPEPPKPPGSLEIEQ
Chain of UniProt P22830 (P22830 whole entry): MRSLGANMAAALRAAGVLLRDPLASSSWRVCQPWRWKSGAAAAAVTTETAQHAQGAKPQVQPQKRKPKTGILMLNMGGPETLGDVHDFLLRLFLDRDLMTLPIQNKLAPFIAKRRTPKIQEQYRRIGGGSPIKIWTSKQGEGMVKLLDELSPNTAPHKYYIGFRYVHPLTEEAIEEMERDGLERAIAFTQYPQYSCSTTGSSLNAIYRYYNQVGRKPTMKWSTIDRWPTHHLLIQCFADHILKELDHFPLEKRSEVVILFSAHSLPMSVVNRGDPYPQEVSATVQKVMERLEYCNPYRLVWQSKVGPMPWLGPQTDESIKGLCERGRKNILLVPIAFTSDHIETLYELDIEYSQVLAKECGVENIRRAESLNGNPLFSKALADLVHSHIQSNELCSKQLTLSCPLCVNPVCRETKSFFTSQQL

Target | log2 fold change
AASDHPPT (peptide sequence: IGQFVFAR, peptide start residue: 48) (UniProt Q9NRN7) | -0.547
UniProt P46781 (peptide sequence: ELLTLDEKDPRR, peptide start residue: 59) | -0.304
UniProt Q9Y2K2 (peptide sequence: IGYYEIDR, peptide start residue: 63) | -1.83
MAPK11 (peptide sequence: ILDFGLAR, peptide start residue: 167) (UniProt Q15759) | -0.259
SYK (peptide sequence: GSEVTAMLEKGER, peptide start residue: 578) (UniProt P43405) | -0.709
UniProt P07947 (peptide sequence: LTTVCPTVKPQTQGLAK, peptide start residue: 251) | 2.59
UniProt Q8N4C8 (peptide sequence: NIATYYGAFIK, peptide start residue: 81) | -0.397
ARAF (peptide sequence: RLLSDCLK, peptide start residue: 544) (UniProt P10398) | 0.619
UniProt Q13043 (peptide sequence: ATATQLLQHPFVR, peptide start residue: 270) | -0.627
FECH (peptide sequence: LFLDRDLMTLPIQNK, peptide start residue: 92) (UniProt P22830) | -0.278
LIMK2 (peptide sequence: GFFGQAIK, peptide start residue: 340) (UniProt P53671) | -1.19
